In PubChem BioAssay (NCI) one finds growth data, which are given here for 39 compounds.

Each structure is given as a SMILES string. This is part of a sample that, as a whole, favours compounds with a hit. Of some 83,000 tested, about 20% had one in any assay.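 Values shown are percent growth following 48 h exposure of cells in 96-well plates to a single concentration of compound; below 10 was considered active.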 Activity calls are given as the source filed them.

For one assay, the system named is RXF 393 renal. Kind of assay: NCI-60 one-dose screen, 48 h (100 = growth as untreated, 0 = no growth, -100 = all killed). Conditions: 10 µM.
Regarding `CCNc1nc2c(cnn2C)c(=O)[nH]1`, the growth was 94.6% (inactive).
Take `O=[N+]([O-])c1cccc(N=Nc2ccc(O)cc2O)c1`: the growth is 83.5% (inactive).
Take `CC(=O)/C(Cc1ccccc1)=N/O`: the growth is 109% (inactive).
Consider `O=[N+]([O-])c1ccccc1N=Nc1ccc(O)cc1O`, for which the growth was 121% (inactive).
As for `CCn1c(=O)n(C)c2c(=O)n(C)c(=O)n(C)c21`, the growth was 109% (inactive).
`O=P(O)(O)OCC(O)CO` (stereo unspecified): the growth was 107% (inactive).
On the same count and under the same terms, then `CCCCCCCCCCC1CO1` (stereo unspecified), with 103% (inactive); and `CC(=O)OCCO`, with 105% (inactive); and `CC(=O)OCC(=O)[C@@]1(O)CC[C@H]2[C@@H]3CC[C@@H]4C[C@H](O)CC[C@]4(C)[C@H]3C(=O)C[C@@]21C`, with 94.8% (inactive).
For the compound `COc1cc2c3cc1Oc1c(OC)c(OC)cc4c1C(Cc1ccc(O)c(c1)Oc1ccc(cc1)CC3N(C)CC2)N(C)CC4` (stereo unspecified), the growth was -14.9% (active).
Take `COc1cccc(/C=N/NC(=S)NC2CC3CCC2C3)c1O` (stereo unspecified): the growth was 51.5% (inactive).
As for `O=S(=O)(Cc1ccccc1)c1ccccc1`, the growth is 102% (inactive).
For the compound `COc1cc2nn(-c3ccccc3N)nc2cc1OC`, the growth was 87% (inactive).
On to `CC1C(=O)c2ccccc2CC1C(=O)O` (stereo unspecified), for which the growth is 120% (inactive).
Still for that read-out and setting: the result for `O=[N+]([O-])c1ccc(S(=O)(=O)NN=C2CCCCC2)cc1` reads 117% (inactive); that for `CNc1nc(NC)c2cn[nH]c2n1`, 101% (inactive).
For `CC(=Nc1ccccc1)C1=C(O)C(Cc2cccc(F)c2)NC1=O` (stereo unspecified), the growth is 41.7% (inactive).
For `CCOC(=O)c1ccc(NC(=S)P(=O)(c2ccccc2)c2ccccc2)cc1`, the growth was 120% (inactive).
For the compound `COCCOC(=O)c1ccc(C(C)C)cc1`, the growth was 124% (inactive).
Same read-out and setting: then `CCCC(C)OCC(=O)O` (stereo unspecified), with 96.4% (inactive); and `O=c1[nH][nH]c(=O)c2cc([N+](=O)[O-])ccc12`, with 109% (inactive).
With `O=[N+]([O-])c1ccc(N=Nc2ccc(O)c3ccccc23)cc1`, the growth is 60.1% (inactive).
For `CCCCCCCCO`, the growth was 106% (inactive).
As for `Cn1cnc2nc(Cl)nc(Cl)c21`, the growth was 30.6% (inactive).
In the case of `OCC(O)C(O)C(O)C(O)/C=N/O` (stereo unspecified), the growth was 98.9% (inactive).
Turning to `O=C(O)COCC(=O)O`, the growth is 102% (inactive).
Same read-out and setting: the result for `Cc1ccc(S(=O)(=O)O)c(C)c1` reads 117% (inactive); that for `NC(=S)N/N=C/c1ccc(N)cc1`, 107% (inactive).
Same read-out and setting: the result for `O=c1[nH]nc(SC2CCCCC2)c(=O)[nH]1` reads 129% (inactive).
Take `CC1CC(O)C2C3(C)CCCC2(COC3=O)C12CCC1(CCOC1=O)O2` (stereo unspecified): the growth was 114% (inactive).
On to `CCOc1ccc(Br)cc1/C=N\N=C\c1cc(Br)ccc1OCC`, for which the growth is 145% (inactive).
For the compound `S=C1CCCCCN1`, the growth was 123% (inactive).
On to `CC1CCCCN1C(=S)Nc1ccc(S(=O)(=O)N2CCCCC2)cc1` (stereo unspecified), for which the growth was 109% (inactive).
With `COc1cc(C2c3cc4c(cc3C3OC(=O)C2C3CO)OCO4)cc(OC)c1OC` (stereo unspecified), the growth is 57.9% (inactive).
For `CCCCOC(=O)c1ccc(C(C)C)cc1`, the growth was 112% (inactive).
Turning to `NCCCN`, the growth was 115% (inactive).
With `O=C(O)CCCC(=O)O`, the growth is 99.5% (inactive).
`COc1ccc(-c2cc3c(nn2)-c2ccccc2C3=O)cc1`: the growth is 71.8% (inactive).

The next assay has as its system SF-268 CNS. The assay is described as above. Conditions: 10 µM.
Turning to `CCNc1nc2c(cnn2C)c(=O)[nH]1`, the growth was 104% (inactive).
For the compound `O=[N+]([O-])c1cccc(N=Nc2ccc(O)cc2O)c1`, the growth was 83.4% (inactive).
As to `CC(=O)/C(Cc1ccccc1)=N/O`, the growth is 104% (inactive).
As for `O=[N+]([O-])c1ccccc1N=Nc1ccc(O)cc1O`, the growth was 118% (inactive).
Regarding `O=P(O)(O)OCC(O)CO` (stereo unspecified), the growth is 108% (inactive).
In the case of `CCCCCCCCCCC1CO1` (stereo unspecified), the growth was 106% (inactive).
Consider `CC(=O)OCCO`, for which the growth is 106% (inactive).
For the compound `CC(=O)OCC(=O)[C@@]1(O)CC[C@H]2[C@@H]3CC[C@@H]4C[C@H](O)CC[C@]4(C)[C@H]3C(=O)C[C@@]21C`, the growth is 102% (inactive).
For `COc1cc2c3cc1Oc1c(OC)c(OC)cc4c1C(Cc1ccc(O)c(c1)Oc1ccc(cc1)CC3N(C)CC2)N(C)CC4` (stereo unspecified), the growth was 36.2% (inactive).
As to `COc1cccc(/C=N/NC(=S)NC2CC3CCC2C3)c1O` (stereo unspecified), the growth was 63.3% (inactive).
Still for that read-out and setting: the result for `O=S(=O)(Cc1ccccc1)c1ccccc1` reads 101% (inactive).
In the case of `COc1cc2nn(-c3ccccc3N)nc2cc1OC`, the growth was 100% (inactive).
On to `CC1C(=O)c2ccccc2CC1C(=O)O` (stereo unspecified), for which the growth is 130% (inactive).
For the compound `O=[N+]([O-])c1ccc(S(=O)(=O)NN=C2CCCCC2)cc1`, the growth is 116% (inactive).
In the case of `CC(=O)c1ccc(N=C(C#N)C2=C(O)c3ccccc3C2=O)cc1`, the growth was 101% (inactive).
On the same count and under the same terms, then `CNc1nc(NC)c2cn[nH]c2n1`, with 114% (inactive); and `CC(=Nc1ccccc1)C1=C(O)C(Cc2cccc(F)c2)NC1=O` (stereo unspecified), with 31.1% (inactive).
For `CCOC(=O)c1ccc(NC(=S)P(=O)(c2ccccc2)c2ccccc2)cc1`, the growth is 94.5% (inactive).
Turning to `COCCOC(=O)c1ccc(C(C)C)cc1`, the growth was 99.1% (inactive).
On to `CCCC(C)OCC(=O)O` (stereo unspecified), for which the growth was 99.2% (inactive).
Turning to `O=c1[nH][nH]c(=O)c2cc([N+](=O)[O-])ccc12`, the growth was 111% (inactive).
Regarding `O=[N+]([O-])c1ccc(N=Nc2ccc(O)c3ccccc23)cc1`, the growth was 45.9% (inactive).
For the compound `CCCCCCCCO`, the growth is 108% (inactive).
On to `Cn1cnc2nc(Cl)nc(Cl)c21`, for which the growth is 22.1% (inactive).
The same measure, in the same setting: the result for `OCC(O)C(O)C(O)C(O)/C=N/O` (stereo unspecified) reads 98% (inactive).
As to `O=C(O)COCC(=O)O`, the growth was 92.6% (inactive).
As for `Cc1ccc(S(=O)(=O)O)c(C)c1`, the growth was 114% (inactive).
As to `NC(=S)N/N=C/c1ccc(N)cc1`, the growth was 97.1% (inactive).
Still for that read-out and setting: then `O=c1[nH]nc(SC2CCCCC2)c(=O)[nH]1`, with 98.8% (inactive).
Take `CC1CC(O)C2C3(C)CCCC2(COC3=O)C12CCC1(CCOC1=O)O2` (stereo unspecified): the growth was 107% (inactive).
Take `CCOc1ccc(Br)cc1/C=N\N=C\c1cc(Br)ccc1OCC`: the growth was 97.6% (inactive).
With `S=C1CCCCCN1`, the growth is 99.6% (inactive).
On to `CC1CCCCN1C(=S)Nc1ccc(S(=O)(=O)N2CCCCC2)cc1` (stereo unspecified), for which the growth was 97.2% (inactive).
Take `COc1cc(C2c3cc4c(cc3C3OC(=O)C2C3CO)OCO4)cc(OC)c1OC` (stereo unspecified): the growth is 30.3% (inactive).
In the case of `CCCCOC(=O)c1ccc(C(C)C)cc1`, the growth is 100% (inactive).
Take `NCCCN`: the growth is 103% (inactive).
As to `O=C(O)CCCC(=O)O`, the growth is 94.1% (inactive).
For `COc1ccc(-c2cc3c(nn2)-c2ccccc2C3=O)cc1`, the growth was 39.1% (inactive).
